Results taken from PubChem BioAssay.
Calls of active or inactive are those of the source.

Experiments:
[1] = tested on: PRMT1 (protein arginine N-methyltransferase 1); assay: PRMT1 binders on small-molecule microarrays, primary screen, biochemical, small-molecule microarray, 635 nm fluorescence (AID 1088); conditions: small-molecule microarray binding, higher = more signal;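 also: binding of Prmt1 protein to compounds spotted on small-molecule microarray slides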
[2] = yeast growth modulation, basal conditions, primary screen, YJM789 clinical isolate, OD600, 24 h (AID 1089);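 also: growth of clinical yeast isolate S. cerevisiae YJM 789 seeded 1000 cells per well; test concentration not given here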; conditions: S. cerevisiae YJM789 growth, higher = more signal, called active from +8 up or from −8 down
[3] = fission yeast growth modulation, primary screen, strain 972, OD600, 24 h, no modulator (AID 1090);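 also: basal condition with compound alone and no growth modifier present; test concentration not given here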; conditions: S. pombe 972 growth, higher = more signal, called active from +8 up or from −8 down
[4] = S. cerevisiae growth modulation with rapamycin, primary screen, strain BY4716, OD600, 96 h (AID 1091); conditions: higher = more signal, called active from +8 up or from −8 down; also: test concentration not given here
[5] = molecular target: Torsin-1A-interacting protein 2 (Homo sapiens) (UniProt Q8NFQ8); assay: LULL1 binders on small-molecule microarray, primary screen, cell lysate, human LULL1 lysate, 635/667 nm fluorescence (AID 1092); conditions: hLULL1 lysate binding, 635 nm fluorescence, higher = more signal;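 also: probe is lysate of COS7 cells overexpressing human LULL1; score merges per-feature 667 nm fluorescence with signal-to-noise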
Torsin-1A-interacting protein 2 (Homo sapiens), sequence (Q8NFQ8 whole entry, looked up): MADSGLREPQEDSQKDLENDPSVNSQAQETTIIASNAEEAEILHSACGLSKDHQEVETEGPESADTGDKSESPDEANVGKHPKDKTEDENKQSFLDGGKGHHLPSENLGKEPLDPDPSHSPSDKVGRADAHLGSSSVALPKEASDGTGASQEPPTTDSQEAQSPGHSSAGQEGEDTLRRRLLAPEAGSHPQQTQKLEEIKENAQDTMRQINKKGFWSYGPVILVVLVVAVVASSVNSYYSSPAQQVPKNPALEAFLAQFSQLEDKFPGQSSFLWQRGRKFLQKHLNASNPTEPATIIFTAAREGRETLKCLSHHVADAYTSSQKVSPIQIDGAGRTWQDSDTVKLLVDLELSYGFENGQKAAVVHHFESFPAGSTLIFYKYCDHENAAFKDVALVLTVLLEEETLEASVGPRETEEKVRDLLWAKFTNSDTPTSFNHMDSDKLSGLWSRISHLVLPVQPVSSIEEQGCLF

[6] = E. coli growth modulation, two-sided OD650, primary screen, E. coli filamentation project, strain DRC41, 24 h (AID 1093); conditions: OD650, 24 h, higher = more signal, called active from +8 up or from −8 down;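 also: MC1000 strain lacking acrAB efflux and sulA so SOS filamentation is blocked; test concentration not given here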
[7] = small-molecule microarray binders of probe aLefty2, primary screen, biochemical, biotinylated probe, 635/667 nm fluorescence (AID 1094); conditions: higher = more signal;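 also: score merges spot fluorescence near 667 nm with spot signal-to-noise ratio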
[8] = tested on: Noggin (protein binding on small-molecule microarray); assay: Noggin binders on small-molecule microarray, primary screen, biochemical, 635/667 nm fluorescence (AID 1095); conditions: 635 nm fluorescence, higher = more signal;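 also: score merges 667 nm feature fluorescence with signal to noise over triplicate slides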
[9] = molecular target: Neurogenic locus notch homolog protein 3 (Homo sapiens) (UniProt Q9UM47); assay: NOTCH3 binders on small-molecule microarray, primary screen, biochemical, 635/667 nm fluorescence (AID 1096); conditions: NOTCH3 binding, 635 nm fluorescence, higher = more signal
Neurogenic locus notch homolog protein 3 (Homo sapiens), sequence (Q9UM47 whole entry, looked up): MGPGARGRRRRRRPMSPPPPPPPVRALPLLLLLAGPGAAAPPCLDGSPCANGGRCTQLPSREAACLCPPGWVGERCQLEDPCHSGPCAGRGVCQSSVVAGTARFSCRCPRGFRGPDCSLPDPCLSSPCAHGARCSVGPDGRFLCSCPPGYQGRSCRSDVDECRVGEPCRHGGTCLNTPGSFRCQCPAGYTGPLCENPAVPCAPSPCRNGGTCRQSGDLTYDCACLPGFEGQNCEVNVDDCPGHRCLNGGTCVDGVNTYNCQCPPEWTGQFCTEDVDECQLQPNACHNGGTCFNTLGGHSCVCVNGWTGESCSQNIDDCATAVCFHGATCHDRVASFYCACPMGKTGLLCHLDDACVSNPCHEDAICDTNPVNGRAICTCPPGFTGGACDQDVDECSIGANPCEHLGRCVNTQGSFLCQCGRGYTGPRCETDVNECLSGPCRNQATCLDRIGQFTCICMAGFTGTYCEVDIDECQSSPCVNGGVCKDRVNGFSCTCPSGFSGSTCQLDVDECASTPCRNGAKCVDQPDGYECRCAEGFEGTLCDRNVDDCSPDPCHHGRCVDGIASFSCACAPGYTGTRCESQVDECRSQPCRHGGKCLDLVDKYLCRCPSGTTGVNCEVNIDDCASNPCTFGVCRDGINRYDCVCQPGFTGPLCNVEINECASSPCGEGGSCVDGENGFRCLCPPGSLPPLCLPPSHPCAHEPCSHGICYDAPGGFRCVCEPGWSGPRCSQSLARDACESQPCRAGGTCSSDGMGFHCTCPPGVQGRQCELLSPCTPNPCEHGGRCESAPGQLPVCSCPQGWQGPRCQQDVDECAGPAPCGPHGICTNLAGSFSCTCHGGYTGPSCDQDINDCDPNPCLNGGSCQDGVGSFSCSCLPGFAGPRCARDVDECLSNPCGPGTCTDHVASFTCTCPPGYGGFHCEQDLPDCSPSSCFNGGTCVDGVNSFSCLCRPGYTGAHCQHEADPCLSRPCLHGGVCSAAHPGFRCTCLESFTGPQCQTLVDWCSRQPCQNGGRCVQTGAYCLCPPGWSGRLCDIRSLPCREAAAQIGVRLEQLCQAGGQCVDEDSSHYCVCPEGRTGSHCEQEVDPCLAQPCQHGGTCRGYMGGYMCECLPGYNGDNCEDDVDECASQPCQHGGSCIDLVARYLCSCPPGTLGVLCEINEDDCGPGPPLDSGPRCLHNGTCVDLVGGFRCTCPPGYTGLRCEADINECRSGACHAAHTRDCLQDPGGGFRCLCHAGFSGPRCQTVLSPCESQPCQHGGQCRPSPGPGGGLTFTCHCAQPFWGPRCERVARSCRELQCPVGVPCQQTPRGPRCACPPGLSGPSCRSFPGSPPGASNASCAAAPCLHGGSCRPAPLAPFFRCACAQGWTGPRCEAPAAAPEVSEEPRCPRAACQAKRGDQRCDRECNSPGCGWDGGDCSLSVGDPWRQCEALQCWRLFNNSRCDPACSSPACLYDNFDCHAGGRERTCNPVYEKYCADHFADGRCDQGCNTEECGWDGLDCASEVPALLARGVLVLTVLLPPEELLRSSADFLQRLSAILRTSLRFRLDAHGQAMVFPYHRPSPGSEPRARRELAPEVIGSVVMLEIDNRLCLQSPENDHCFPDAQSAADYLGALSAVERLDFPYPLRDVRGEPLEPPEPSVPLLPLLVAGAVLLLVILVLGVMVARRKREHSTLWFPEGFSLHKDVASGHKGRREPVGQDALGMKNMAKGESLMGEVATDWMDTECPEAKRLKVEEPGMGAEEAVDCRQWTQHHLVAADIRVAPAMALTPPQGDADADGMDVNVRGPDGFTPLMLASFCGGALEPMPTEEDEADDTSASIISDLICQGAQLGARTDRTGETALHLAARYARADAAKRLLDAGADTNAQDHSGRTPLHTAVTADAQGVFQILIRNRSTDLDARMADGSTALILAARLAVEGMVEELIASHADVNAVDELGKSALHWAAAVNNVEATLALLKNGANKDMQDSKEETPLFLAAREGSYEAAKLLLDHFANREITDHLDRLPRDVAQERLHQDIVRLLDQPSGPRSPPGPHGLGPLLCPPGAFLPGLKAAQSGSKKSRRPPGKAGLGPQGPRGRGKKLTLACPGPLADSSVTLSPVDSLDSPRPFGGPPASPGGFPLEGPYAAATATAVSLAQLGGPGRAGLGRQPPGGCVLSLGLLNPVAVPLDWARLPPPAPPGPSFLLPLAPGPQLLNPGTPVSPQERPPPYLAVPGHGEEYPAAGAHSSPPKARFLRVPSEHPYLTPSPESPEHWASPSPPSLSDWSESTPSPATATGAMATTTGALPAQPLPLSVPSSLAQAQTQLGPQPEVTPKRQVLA

[10] = small-molecule microarray binders of probe aEGFR, primary screen, biochemical, biotinylated probe, 635/667 nm fluorescence (AID 1097); conditions: higher = more signal;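 also: probe is a biotinylated anti-EGFR antibody binding compounds printed on slides; score combines fluorescence near 667 nm and signal to noise of each spot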
[11] = tested on: Plasmodium falciparum Sir2 (PF13_0152, Sir2A); assay: pfSir2 binders on small-molecule microarrays, primary screen, biochemical, small-molecule microarray, 635 nm fluorescence (AID 1098); conditions: small-molecule microarray binding, fluorescence 635 nm; higher = more signal;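 also: score merges spot fluorescence intensity with its signal-to-noise ratio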
[12] = small-molecule microarray binders of probe aDKK1, primary screen, biochemical, biotinylated probe, 635/667 nm fluorescence (AID 1099); conditions: higher = more signal;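 also: score merges 667nm spot fluorescence with signal to noise across triplicate slides; reference of the scale not given here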
[13] = small-molecule microarray binders of probe aCHRDL2, primary screen, biochemical, biotinylated probe, 635/667 nm fluorescence (AID 1100); conditions: higher = more signal
[14] = splicing luciferase reporter signal modulators, primary screen, spliceosome inhibition project, cell-based, HEK293, splice +/- reporter (AID 1101); conditions: luminescence, 24 h, higher = more signal, called active from +8 up or from −8 down;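 also: HEK293 cells carrying a splicing-competent luciferase reporter gene; test concentration not given here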
[15] = molecular target: Fibroblast growth factor 10 (Homo sapiens) (UniProt O15520); assay: FGF10 binders on small-molecule microarrays, primary screen, biochemical, small-molecule microarray, 635 nm fluorescence (AID 1102); conditions: FGF10 binding, fluorescence 635 nm, higher = more signal
Fibroblast growth factor 10 (Homo sapiens), sequence (O15520 whole entry, looked up): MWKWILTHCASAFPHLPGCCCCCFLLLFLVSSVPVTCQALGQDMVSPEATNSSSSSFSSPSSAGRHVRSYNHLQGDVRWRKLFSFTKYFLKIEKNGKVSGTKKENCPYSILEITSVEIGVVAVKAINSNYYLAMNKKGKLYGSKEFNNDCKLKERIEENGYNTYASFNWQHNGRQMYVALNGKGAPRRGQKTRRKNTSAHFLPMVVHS

[16] = tested on: glycogen synthase kinase-3 (GSK3A per assay name; protocol says GSK3B); assay: GSK3 binders on small-molecule microarrays, primary screen, biochemical, small-molecule microarray, 635 nm fluorescence, GSK3A (AID 1103); conditions: small-molecule microarray binding, fluorescence 635 nm; higher = more signal; also: the record names both GSK3A and GSK3B
[17] = molecular target: Epidermal growth factor receptor (Homo sapiens) (UniProt P00533); assay: EGFR binders on small-molecule microarrays, primary screen, biochemical, small-molecule microarray, 635 nm fluorescence (AID 1104); conditions: EGFR binding, higher = more signal;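 also: score merges 667 nm emission intensity with spot signal to noise over triplicate slides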
Epidermal growth factor receptor (Homo sapiens), sequence (P00533 whole entry, looked up): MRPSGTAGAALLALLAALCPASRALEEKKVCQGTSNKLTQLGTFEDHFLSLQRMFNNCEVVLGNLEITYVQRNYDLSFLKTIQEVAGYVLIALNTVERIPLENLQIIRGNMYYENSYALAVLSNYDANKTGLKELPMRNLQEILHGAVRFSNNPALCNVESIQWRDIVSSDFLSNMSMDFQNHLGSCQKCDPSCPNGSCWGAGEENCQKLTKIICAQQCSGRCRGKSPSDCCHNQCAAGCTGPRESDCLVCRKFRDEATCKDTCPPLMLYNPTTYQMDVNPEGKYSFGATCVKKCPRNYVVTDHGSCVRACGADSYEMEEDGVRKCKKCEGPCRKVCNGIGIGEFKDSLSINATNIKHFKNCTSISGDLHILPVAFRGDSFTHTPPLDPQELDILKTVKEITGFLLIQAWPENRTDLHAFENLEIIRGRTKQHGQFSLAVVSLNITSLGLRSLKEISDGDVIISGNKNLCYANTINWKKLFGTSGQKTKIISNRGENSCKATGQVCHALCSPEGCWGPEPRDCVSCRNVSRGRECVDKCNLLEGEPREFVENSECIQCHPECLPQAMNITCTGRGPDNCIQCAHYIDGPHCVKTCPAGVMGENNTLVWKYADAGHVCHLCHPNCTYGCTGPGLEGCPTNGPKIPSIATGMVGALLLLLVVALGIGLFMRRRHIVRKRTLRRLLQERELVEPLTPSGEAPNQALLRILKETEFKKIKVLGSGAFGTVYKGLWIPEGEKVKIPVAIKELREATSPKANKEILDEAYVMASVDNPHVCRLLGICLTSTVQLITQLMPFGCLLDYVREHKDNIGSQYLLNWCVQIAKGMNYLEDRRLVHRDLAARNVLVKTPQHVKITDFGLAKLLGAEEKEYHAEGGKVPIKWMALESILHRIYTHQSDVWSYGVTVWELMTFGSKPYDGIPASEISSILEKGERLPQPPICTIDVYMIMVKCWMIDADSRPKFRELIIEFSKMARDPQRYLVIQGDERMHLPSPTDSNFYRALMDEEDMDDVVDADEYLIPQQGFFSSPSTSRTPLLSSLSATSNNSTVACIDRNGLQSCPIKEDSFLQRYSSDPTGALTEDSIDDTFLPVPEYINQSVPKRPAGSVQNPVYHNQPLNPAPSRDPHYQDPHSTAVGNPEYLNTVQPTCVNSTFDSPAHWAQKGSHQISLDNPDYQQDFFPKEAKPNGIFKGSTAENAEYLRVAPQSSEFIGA

[18] = molecular target: Follistatin-related protein 3 (Homo sapiens) (UniProt O95633); assay: FSTL3 binders on small-molecule microarrays, primary screen, biochemical, small-molecule microarray, 635 nm fluorescence (AID 1105); conditions: FSTL3 binding, higher = more signal;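 also: score merges emission near 667 nm and signal to noise per printed spot across three slides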
Follistatin-related protein 3 (Homo sapiens), sequence (O95633 whole entry, looked up): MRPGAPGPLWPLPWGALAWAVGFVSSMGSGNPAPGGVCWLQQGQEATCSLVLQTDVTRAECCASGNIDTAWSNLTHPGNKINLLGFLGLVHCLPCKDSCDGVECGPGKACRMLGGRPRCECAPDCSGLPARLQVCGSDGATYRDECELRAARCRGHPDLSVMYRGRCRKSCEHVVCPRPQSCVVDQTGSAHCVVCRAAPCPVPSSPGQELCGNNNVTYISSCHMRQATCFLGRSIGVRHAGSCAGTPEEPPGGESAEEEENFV

[19] = molecular target: Dickkopf-related protein 1 (Homo sapiens) (UniProt O94907); assay: DKK1 binders on small-molecule microarrays, primary screen, biochemical, small-molecule microarray, 635 nm fluorescence scan (AID 1106); conditions: DKK1 binding, higher = more signal;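 also: score merges emission near 667 nm with signal to noise over three replicate slides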
Dickkopf-related protein 1 (Homo sapiens), sequence (O94907 whole entry, looked up): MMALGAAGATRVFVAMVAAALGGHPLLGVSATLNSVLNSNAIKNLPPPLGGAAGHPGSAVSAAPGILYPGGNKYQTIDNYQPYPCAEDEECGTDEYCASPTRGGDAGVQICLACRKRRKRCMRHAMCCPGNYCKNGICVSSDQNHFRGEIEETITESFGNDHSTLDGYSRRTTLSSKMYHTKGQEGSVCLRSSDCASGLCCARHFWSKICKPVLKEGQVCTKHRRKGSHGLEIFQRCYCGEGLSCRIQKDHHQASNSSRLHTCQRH

[20] = tested on: Inhibin beta A chain (activin A); assay: INHBA (activin A) binders on microarrays, primary screen, biochemical, small-molecule microarray, 635 nm fluorescence scan (AID 1107); conditions: small-molecule microarray binding, higher = more signal;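 also: mouse activin A protein probed at 4.33 µg/mL on printed slides; score merges bound-protein fluorescence near 667 nm with spot signal-to-noise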

Row | Compound | composite z-score [1] | z-score [2] | z-score [3] | z-score [4] | composite z-score [5] | z-score [6] | composite z-score [7] | composite z-score [8] | composite z-score [9] | composite z-score [10] | composite z-score [11] | composite z-score [12] | composite z-score [13] | z-score [14] | composite z-score [15] | composite z-score [16] | composite z-score [17] | composite z-score [18] | composite z-score [19] | composite z-score [20]
1 | COc1ccc(C#Cc2ccc3c(c2)[C@]2(C(=O)N3)[C@H](c3ccc(O)cc3)N3[C@H](c4ccccc4)[C@H](c4ccccc4)OC(=O)[C@H]3[C@@H]2C(=O)NC[C@H](O)c2ccccc2)cc1 | 0.958 | 2.29 (inactive) | 0.241 (inactive) | 1.75 (inactive) | 2.17 | 0.864 (inactive) | -0.0778 | 0.897 | 1.01 | 0.0221 | 1.14 | 0.155 | 0.397 | -1.02 (inactive) | 0.94 | 0.755 | 0.206 | 0.801 | 0.233 | 0.282
2 | CCOC(=O)C[C@H]1[C@H](OC(=O)c2ccc(C(=O)c3ccccc3)cc2)[C@@H](NC(=O)C2CCCCC2)c2cc(OCCCO)ccc2N1C(=O)c1ccccc1 | 1.55 | -0.326 (inactive) | 0.358 (inactive) | -0.155 (inactive) | 2.04 | -1.15 (inactive) | -0.02 | 0.45 | -0.215 | 0.0546 | 0.348 | -0.0675 | -0.0333 | 0.062 (inactive) | 0.398 | 0.628 | 0.122 | 0.165 | 0.126 | 0.559
3 | CCCCC(CC)C(O)C1C=CC2C(=O)N(c3ccccc3)C(=O)C2N1Nc1ccccc1 (stereo not given) | 0.527 | 0.549 (inactive) | 0.645 (inactive) | 0.804 (inactive) | 2.94 | -1.54 (inactive) | 0.0319 | -0.0087 | 1.11 | 0.0276 | 0.889 | 0.674 | 0.932 | -0.901 (inactive) | 0.753 | 0.0129 | -0.456 | 1.13 | -0.648 | 1.02
4 | CCCC[C@@H]1C[C@H]1[C@@H](NC(=O)c1ccc(-c2ccccc2)cc1)c1ccc(-c2ccccc2)cc1 | 0.407 | -0.38 (inactive) | -6.62 (inactive) | -2.47 (inactive) | 0.983 | -1.08 (inactive) | -0.0986 | 0.677 | 1 | -0.109 | -0.508 | 0.126 | 0.0604 | -2.88 (inactive) | 0.259 | 0.127 | 1.21 | 1.39 | 1.01 | 1.35
5 | COc1ccc(C(=O)Nc2cccc(CN3C(=O)[C@@]4(O[C@@H](CCn5cc(CCO)nn5)[C@H]([Si](C)(C)c5ccc(OC)cc5)[C@H]4C)c4ccccc43)c2)cc1 | 1.55 | 1.65 (inactive) | -14 (active) | 0.984 (inactive) | 2.06 | -1.02 (inactive) | 0.0361 | 1.2 | 1.11 | 0.0511 | 0.758 | -0.111 | 0.124 | -1.16 (inactive) | 0.997 | 1.17 | 0.558 | 1.38 | 0.851 | 1.4
6 | Cc1ccc(F)cc1S(=O)(=O)N[C@@H]1CCN(Cc2ccc(-c3ccccc3)cc2)C1 | 0.126 | -26.5 (active) | -21.3 (active) | -4.06 (inactive) | 0.12 | -19.9 (active) | 0.144 | 0.713 | 0.481 | -0.0565 | 0.293 | -0.188 | -0.318 | 1.18 (inactive) | 0.927 | 0.205 | 0.156 | 0.239 | 0.138 | 0.42
7 | COCCOC(=O)N1C(=O)[C@@]2(c3cc(C#CCC(C(=O)OC)C(=O)OC)ccc31)[C@H](C(=O)N1CCCCCCC1)[C@H]1C(=O)O[C@H](c3ccccc3)[C@H](c3ccccc3)N1[C@@H]2c1ccc(OCCO)cc1 | 1.54 | 1.47 (inactive) | 0.168 (inactive) | 2.66 (inactive) | 4.11 | 0.275 (inactive) | 1.66 | 2.02 | 1.05 | 1.26 | 1.74 | 2.72 | 1.65 | 0.161 (inactive) | 1.45 | 1.35 | 1.76 | 1.65 | 2.25 | 1.62
8 | CC(C)(C)OC(=O)CC[C@@]1(C(=O)NCCN2CCOCC2)N=C(c2ccc(OCCCO)cc2)O[C@@H]1c1ccccc1 | 1.57 | -0.444 (inactive) | 0.0418 (inactive) | -0.552 (inactive) | 3.1 | 1.03 (inactive) | 0.37 | 0.755 | 0.807 | 0.285 | 1.48 | 1.06 | 1.11 | -1.16 (inactive) | 1.01 | 0.896 | 0.335 | 1.05 | 0.126 | 0.767
9 | O=C1O[C@@H](c2ccccc2)[C@@H](c2ccccc2)N2[C@@H](c3ccc(O)cc3)[C@]3(C(=O)Nc4ccc(C#CC5(O)CCCCCC5)cc43)[C@@H](C(=O)N3CCCCCCC3)[C@H]12 | 1.54 | 1.16 (inactive) | 0.321 (inactive) | 2.09 (inactive) | 4.45 | 0.26 (inactive) | 1.42 | 2.41 | 1.07 | 1.24 | 1.99 | 2.61 | 1.26 | -0.612 (inactive) | 1.51 | 1.38 | 1.83 | 1.53 | 2.49 | 1.86
10 | NC(=O)NCC#Cc1ccc2c(c1)[C@]1(C(=O)N2)[C@H](C(=O)N2CCCCCCC2)[C@H]2C(=O)O[C@H](c3ccccc3)[C@H](c3ccccc3)N2[C@@H]1c1ccc(OCCO)cc1 | 1.43 | 1.65 (inactive) | 0.562 (inactive) | 4.58 (inactive) | 2.06 | -0.219 (inactive) | 1.63 | 1.47 | 1.02 | 0.864 | 1.2 | 2.11 | 1.36 | -0.144 (inactive) | 1.29 | 0.748 | 1.35 | 1.63 | 1.75 | 1.53
